Compound activity (PubChem)
D3 antag = antagonists of human D3 dopamine receptor; P35462; D3R cells, DiscoveRx beta-arrestin luminescence, antagonist mode; active compounds read low; max response, negative = inhibition, %; hit rate 2.5% among 360,000; in the data active = max response below about -50%; inconclusive = no clear call, values can overlap the other calls; note: % is set by controls: 0 for no effect and ±100 for the full control effect
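Cells expressing the human receptor were seeded at 1500 cells/well, incubated overnight at 37 degrees C in 5% CO2, then exposed to library compounds with dopamine controls for 90 minutes at 37 degrees C before luminescent detection.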
D1 antag = human D1 dopamine receptor antagonism; activity change, negative = inhibition, % at 10 µM; AID 504652; HEK293 TREx D1 cells, calcium flux, dopamine EC80; active compounds read low; hit rate 3.2% among 360,000; in the data active = activity change below about -30%; note: % is set by controls: 0 for no effect and ±100 for the full control effect
Target sequence (P21728 whole entry, looked up): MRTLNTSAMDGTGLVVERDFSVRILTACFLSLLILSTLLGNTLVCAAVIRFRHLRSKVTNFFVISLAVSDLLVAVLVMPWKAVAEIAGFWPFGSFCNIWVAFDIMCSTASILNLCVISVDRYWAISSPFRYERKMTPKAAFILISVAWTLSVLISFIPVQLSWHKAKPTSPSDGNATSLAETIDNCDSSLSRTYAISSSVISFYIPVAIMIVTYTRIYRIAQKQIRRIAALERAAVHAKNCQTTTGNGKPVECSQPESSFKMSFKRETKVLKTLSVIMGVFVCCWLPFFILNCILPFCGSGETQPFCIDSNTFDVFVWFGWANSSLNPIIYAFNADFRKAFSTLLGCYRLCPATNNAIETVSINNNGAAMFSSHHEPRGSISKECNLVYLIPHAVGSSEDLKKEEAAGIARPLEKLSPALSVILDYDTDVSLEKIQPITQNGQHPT
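Using tetracycline-induced force-coupled D1 Hek293 cells and a calcium dye, signals were followed for 180 s after compound, then for 180 s after EC80 dopamine, to detect inhibitors.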
D1 PAM = enhances dopamine response at the human D1 receptor. P21728. HEK293 TREx D1 cells, calcium flux, dopamine EC20 potentiation. potentiation, % at 10 µM. hit rate 0.036% among 360,000; in the data active = potentiation above about 30%; note: 0% is about no effect
D1 agonist = agonists of human D1 dopamine receptor | hit rate 1% among 360,000 | P21728 | activation, % at 2 µM | AID 504660 | HEK293 T-REx D1 cells, calcium flux, agonist mode; in the data active = activation above about 30%; note: 0% is about no effect
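Inducible HEK293 T-REx D1 cells, force-coupled to calcium signalling, were plated at 4000 cells/well with tetracycline and held overnight at 30 C. After no-wash calcium dye loading, compound-evoked calcium rise over 180 s flagged agonists.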
D3 ag = agonists of human D3 dopamine receptor; D3R DiscoveRx beta-arrestin cells, luminescence, 90 min; max activation, %; hit rate 0.58% among 410,000; in the data active = max activation above about 30%; note: 0% is about no effect
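Cells at 1500/well, incubated overnight, then treated with pinned compounds (dopamine as control) for 90 min at 37 degrees C. DiscoveRx reagent added for 30 - 60 minutes at room temperature; luminescence read.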
* marks the source's active call; other numbers are inactive results; ? = inconclusive; . = not tested or not shown. Only some compounds are listed: those with a hit (about 6% of all), similar ones and a draw of the others.

SMILES | D3 antag | D1 antag | D1 PAM | D1 agonist | D3 ag
O=[S+]([O-])(c1cc2ccccc2o1)N1CCN([S+](=O)([O-])c2c(F)cccc2F)CC1 | . | 14.9 | 4.0 | 1.9 | .
O=C(C1CCCN1S(=O)(=O)c1cccc2cccnc12)N1CCc2ccccc21 (stereo not drawn) | 4.2 | -16.2 | -1.2 | 0.2 | -1.2
O=C(NC(=S)Nc1ccccn1)c1ccc(-c2ccccc2)cc1 | ? | -32.2* | -8.7 | 5.9 | -10.1
CN(C)S(=O)(=O)N1CCC(Oc2cccc(C(=O)NCCC3=CCCCC3)c2)CC1 | 0.6 | -31.1* | -0.8 | 30.8* | -0.6
Cc1ccc(NS(=O)(=O)c2c(C)[nH]c(C)c2C(=O)N2CCCC2)cc1Cl | -85.8* | -4.8 | -8.2 | 0.9 | -20.9
CC(C)C[C@@H](CNCC(=O)[C@H](C)NC(=O)c1[nH]cnc1C(=O)N[C@@H](C)CN)NC(=O)c1nc[nH]c1C(=O)N[C@@H](CC(=O)O)C(=O)O | -11.6 | . | . | . | 31.9*
Cc1cccc(NC(=O)CSc2nc3ccccc3c3nc(CCn4cncc4C)nn23)c1 | . | 8.0 | 0.8 | 1.4 | 3.4
CCn1c(=N)n(CC(O)COc2cccc(C)c2)c2ccccc21 (stereo not drawn) | 14.6 | -4.1 | -3.8 | 78.7* | 1.6
Cc1ccc(N(CC(=O)NC2CCCC2)C(=O)CCC(=O)Nc2ccccn2)cc1C | 1.6 | 12.4 | -1.3 | -1.7 | 12.8
CCn1c(Cl)c(C=O)s/c1=N\S(=O)(=O)c1ccccc1 | -121.9* | -38.4* | -11.8 | 1.6 | -23.7
Cc1csc2nc3cc(C(N)=O)ccc3c(=O)n12 | 4.2 | -44.3* | -1.8 | 9.1 | -5.5
O=S(=O)(c1ccc(OC(F)(F)F)cc1)N1CCCC(c2ccccc2)C1 (stereo not drawn) | -12.1 | -34.4* | 10.9 | 17.8 | -7.7
Cc1ccc(C)c(C(=O)CCC(=O)OCn2nnc3ccccc3c2=O)c1 | -7.9 | -63.5* | -3.9 | 2.4 | 3.0
CC(C)(C)c1ccc(C(=O)NC2(C(F)(F)F)C(=O)Nc3c2c(=O)[nH]c(=O)n3-c2ccccc2)cc1 (stereo not drawn) | . | 10.3 | -2.9 | -0.5 | -0.2
Cc1ccccc1C(=O)Nc1nnc(S(=O)(=O)N(C)Cc2ccc(Cl)cc2)s1 | . | -31.3* | -0.3 | 11.8 | 4.6
Cc1ccc(CCNc2ncnc3onc(-c4ccc(Cl)cc4)c23)cc1 | . | -10.6 | 0.6 | 2.8 | 1.5
CCC(=O)N1CCc2cc(S(=O)(=O)NCCN3CCCCC3CC)ccc21 (stereo not drawn) | -59.3* | -6.5 | -8.2 | 5.6 | -6.6
COc1ccc(-c2csc(NC(=O)C3CCN(c4ncnc5sc(C)c(C)c45)CC3)n2)cc1OC | 55.9 | 0.0 | 6.3 | 7.3 | 46.5*
CCC(C)c1ccc(OCC(=O)Nc2cccc3ccc(C)nc23)cc1 (stereo not drawn) | . | -1.8 | 2.8 | 3.0 | -1.0
CCOc1ccc(-c2cc(C(=O)NCc3ccc(C)cc3)c3ccccc3n2)cc1 | . | 3.5 | -2.8 | 0.4 | 1.7
CCOc1ccc(N2CC(c3nc4ccccc4n3Cc3cccc(Cl)c3)CC2=O)cc1 (stereo not drawn) | . | -33.6* | 1.3 | 2.7 | -0.8
Cc1ccccc1Nc1c(-c2ccc(N3CCOCC3)cc2)nc2ccc(Cl)cn12 | . | 6.7 | -1.0 | 1.8 | -21.0
Cc1ccc(CS/C(Nc2ccccc2C)=C(\C#N)C(=O)NCc2ccco2)c(C)c1 | -16.7 | -23.7 | -4.1 | 30.2* | -5.0
Cc1ccc(C)c(NC(=S)NC(NC(=O)OCc2ccccc2)C(Cl)(Cl)Cl)c1 (stereo not drawn) | ? | -4.4 | -5.2 | 6.2 | -3.3
CNC(=S)N/N=C(\C)c1ccc(-n2ccnc2)cc1 | -14.4 | -9.3 | -3.5 | 0.3 | -3.7
SMILES | D3 antag | D1 antag | D1 PAM | D1 agonist | D3 ag
CCOC(=O)C1CCN(Cc2cnc(Oc3ccc(C(C)(C)C)cc3)s2)CC1 | -93.2* | 7.7 | -5.6 | 29.5 | -1.1
O=C(NCc1nnc2c(C(F)(F)F)cc(Cl)cn12)c1cccs1 | -8.3 | 12.0 | -1.1 | 0.4 | 5.0
COc1cc2c(cc1OC)CN(C(=O)c1cc(COc3ccccc3SC)on1)CC2 | 6.9 | . | . | . | 3.1
COc1ccc(NC(=O)COC(=O)CNC(=O)c2cccs2)cc1Cl | 9.0 | -34.3* | . | -0.1 | 6.8
Cc1cnc(C(=O)OCC(=O)Nc2ccc(Oc3ccccc3)cc2)cn1 | 54.5 | -41.2* | 4.9 | 9.4 | 5.8
Cc1ccc2cccc(OCCCOc3ccccc3F)c2n1 | 7.6 | -49.4* | -14.0 | 5.9 | -2.7
O=C(Nc1ccc(C(F)(F)F)cc1)N1CCC(N2CCCCC2)CC1 | . | 8.3 | -2.3 | 14.1 | -11.9
CCOC(=O)c1c(C)oc2ncnc(Nc3cc(Cl)ccc3OC)c12 | . | -9.4 | -3.1 | 7.3 | 5.6
Cc1ccc(S(=O)(=O)N2CCC(C(=O)Nc3ccc4c(c3)OCO4)CC2)cc1 | 15.8 | -47.0* | -8.7 | 1.8 | -5.1
Cc1ccc(C)c(C(=O)COC(=O)c2ccccc2N2C(=O)C3C4CCC(C4)C3C2=O)c1 (stereo not drawn) | 1.5 | -42.2* | -5.1 | 14.7 | 2.7
COc1ccc2oc(=O)c(C(=O)N3CCN(c4ccc(C)cc4)CC3)cc2c1 | . | 6.4 | -4.0 | -0.8 | 7.4
COc1ccccc1/C=C/c1nc(C#N)c(NCc2ccccc2)o1 | . | -0.4 | 0.9 | -1.0 | 6.6
Cc1cccc(C)c1NC(=S)N1CCCN(Cc2ccc(F)cc2)C1 | -14.4 | -11.2 | -2.5 | 0.8 | -8.2
Cc1cc(-n2cccn2)ccc1CN1CCN(C2CCCC2)C(CCO)C1 (stereo not drawn) | -70.2* | 15.4 | 6.8 | 2.9 | -22.4
O=C1c2ccccc2S(=O)(=O)c2cc(C(=O)N3CCN(c4ccc(Cl)cn4)CC3)ccc21 | 22.0 | . | . | . | 43.9*
O=C(N/N=C/c1cc([N+](=O)[O-])ccc1O)c1ccc2c(c1)OCCO2 | -63.6* | -5.1 | -9.5 | 0.0 | -13.7
CC(CN1CCN(Cc2ccccc2)CC1)c1ccccc1 (stereo not drawn) | 0.0 | -5.2 | -5.8 | 0.9 | -3.6
CC1CCc2cc(F)cc3c(O)c(C(=O)NCC4CCCO4)c(=O)n1c23 (stereo not drawn) | 40.6 | -76.8* | 3.2 | 1.4 | 2.4
O=C1NC2CCCCN2C12CCN(CCCN1c3ccccc3CCc3ccc(Cl)cc31)CC2 (stereo not drawn) | . | . | . | . | -26.1
COc1ccccc1C(=O)Nc1ccnn1C1CCN(C(C)CSC)CC1 (stereo not drawn) | 7.6 | -39.6* | -6.1 | 1.0 | 1.3
Cc1ccc2oc(-c3cc(NC(=O)c4ccco4)ccc3Cl)nc2c1 | . | -39.4* | -1.1 | -2.4 | -0.9
Cc1ccc(CNC(=S)Nc2ccc(C)c([N+](=O)[O-])c2)cc1 | 1.5 | -31.3* | -7.2 | 38.5* | -6.1
COCCCNc1nc2ccccc2nc1NS(=O)(=O)c1cccs1 | -63.9* | 0.7 | 1.1 | 4.8 | -2.7
